# Bioassay records deposited in PubChem by NMMLSC.
# A selection: hits, their analogues and other compounds. The true share with any hit is near 3.5%.
# BoNT-F LC inh: blocks Botulinum neurotoxin F light chain protease | Multiplex microsphere protease cleavage assay, flow cytometry | inhibition, % at 10 µM | actives 0.22% (n = 360,000); in the data active = inhibition above about 35%, passing the limit was not always enough; inconclusive = no clear call, values can overlap the other calls; also: plate controls were buffer without enzyme for full effect and enzyme alone for no effect
# BoNT A protease: inhibitors of Botulinum neurotoxin A light chain protease. multiplex microsphere protease substrate cleavage, flow cytometry. inhibition, % at 10 µM. actives 0.17% (n = 360,000). AID 588499; also: plate controls were buffer without enzyme for full effect and enzyme alone for no effect
# Anthrax LF prot: inhibitors of Bacillus anthracis lethal factor protease. AID 588501. P15917. inhibition, % at 10 µM. actives 0.12% (n = 360,000). multiplex microsphere protease cleavage assay, LF; also: plate controls were buffer without enzyme for full effect and enzyme alone for no effect
# Autofluor counter: counter-screen for toxin protease inhibitors: compound fluorescence | compound autofluorescence counterscreen, microsphere flow cytometry; active compounds read high | actives 3.1% (n = 360,000) | fluorescence intensity (concentration not given with the values); in the data active = fluorescence intensity above about 16000; inconclusive = no clear call, values can overlap the other calls
# Active calls of the source: *; ? = inconclusive. Rule as the data show it, unless noted: active = inhibition above about 30%; inconclusive = no clear call, values can overlap the other calls; inactive = below that.
SMILES,BoNT-F LC inh,BoNT A protease,Anthrax LF prot,Autofluor counter
O=C(Nc1ccc2c(c1)OCO2)Nc1cnccn1,-5,-4,0,21245*
COc1cc(Nc2ccn3nc(-c4ccc(F)cc4)cc3n2)cc(OC)c1OC,-1,0,0,3468
Cc1cccc(C)c1NC(=O)c1cccn(Cc2ccc3c(c2)OC(F)(F)O3)c1=O,7,10,-13,16867*
CC(C)(C)n1nnnc1C(c1ccccc1)N1CCN(c2ccc(C(F)(F)F)cn2)CC1 (centres undefined),-7,0,-4,5781
CN(Cc1ccccc1)c1nc2c(c(=O)[nH]c(=O)n2C)n1Cc1ccccc1Cl,-1,?,-4,22859*
COc1ccc(C)cc1NC(=O)CSc1nnc(-c2ccco2)n1Cc1ccco1,-5,-2,0,17132*
O=C(CSc1ncn(-c2ccccc2)n1)Nc1nc2c(s1)CCCC2,-2,0,-1,10119
O=C(COc1ccc(S(=O)(=O)NC2CCCCC2)cc1Cl)NCc1ccc2c(c1)OCO2,-3,0,-2,10786
COc1ccc(NC(=O)NC2CCCCCCC2)c(OC)c1,-2,0,-3,?
COc1ccccc1-c1nnc(SCC(=O)Nc2c(Cl)cccc2Cl)o1,4,3,-2,19236*
CCOC(=O)C1=C(C)OC(N)=C(C#N)C1c1ccc(OC)c(C)c1OC (centres undefined),-2,?,1,20362*
O=C(CNS(=O)(=O)c1ccccc1)OCC(=O)c1ccc(Br)cc1,-8,-5,-3,4045
CCC(C)NC(=O)c1c(N)n(CCCOC)c2nc3ccccc3nc12 (centres undefined),6,8,-12,17608*
Cn1cccc1Cc1nnc(SCC(=O)NCC2CCCO2)n1C (centres undefined),-3,0,2,2262
COc1ccc(S(=O)(=O)Nc2cc(OC)c(NC(=O)c3ccco3)cc2OC)cc1,-1,-1,-2,9199
Cc1ccc(S(=O)(=O)N2CC3(C)CN(S(=O)(=O)c4ccc(C)cc4)CC(C)(C2)C3=O)cc1,3,3,-3,22149*
Cc1oc(-c2ccc(Cl)cc2)cc1-c1nn2c(-c3ccoc3C)nnc2s1,3,-2,-5,23295*
COc1cccc(C(=O)Nc2cc([N+](=O)[O-])ccc2N2CCN(C)CC2)c1,-9,-4,-3,24311*
COc1ccc(OCC(=O)c2c[nH]c3ccccc23)cc1,-12,-2,3,4821
O=[N+]([O-])c1ccc(Cl)c(/C=N/N2CCN(Cc3ccccc3)CC2)c1,1,1,-9,21691*
COc1ccc(CNC(=O)CCNS(=O)(=O)c2ccc(Cl)cc2)cc1,0,0,-3,4631
C=CCn1c(CCC)nc2ccccc21,0,0,0,4013
Cc1ccc(CNC(=O)CSc2nc(=O)n3ccc(C)cc3n2)cc1,-7,0,-3,3415
CCC(=O)N1CCN=C1SCc1cccc(C(F)(F)F)c1,4,-1,-2,4303
CNc1ccc(Br)cc(C(=O)/C=C/c2cc(OC)ccc2OC)c1=O,15,24,28,17230*
SMILES,BoNT-F LC inh,BoNT A protease,Anthrax LF prot,Autofluor counter
CCCCn1c(O)c(C(CC)=NCCCN(C)C)c(=O)[nH]c1=O,3,1,0,16159*
COc1cccc(NC(=O)Cn2c(SCC(=O)N3CCOCC3)nc3ccccc32)c1,-2,?,-5,16158*
CN(C(=O)COC(=O)Cc1ccc(Br)cc1)c1c(N)n(Cc2ccccc2)c(=O)[nH]c1=O,-3,0,2,2898
CC1(C)N=C(N)NC(Nc2cccc(Br)c2)=N1,1,0,6,4508
CC1=C(C(=O)Nc2ccccc2)C(c2ccncc2)n2nnnc2N1 (centres undefined),6,1,?,?
COc1ccc(-c2cc3ccccc3oc2=O)cc1NC(=O)c1ccc(Br)o1,3,0,-2,2867
CN(Cc1ccccc1)C(=O)CCNS(=O)(=O)c1ccc2c(c1)oc(=O)n2C,-3,-1,-1,20317*
CN(C)c1ccc(NC(=O)c2sc(SCC(=O)Nc3ccc(Br)cc3)nc2N)cc1,-6,1,-3,4827
Cc1ccc(-n2nc3c(c2NC(=O)c2cccs2)CS(=O)(=O)C3)c(C)c1,3,0,-2,5951
Cc1cc(C(=O)NC(C)c2ccc3c(c2)OCO3)cs1 (centres undefined),-7,?,2,22313*
Cn1c(=O)oc2cc(S(=O)(=O)N3CCC4(CC3)OCCO4)ccc21,3,3,-2,22987*
COc1ccc(CC(C)N2CCN(Cc3ccccc3)CC2)c(OC)c1 (centres undefined),10,8,-1,18004*
O=c1nc2sc3ccccc3n2c(=O)n1-c1ccc(Cl)cc1,0,0,1,3826
